Rows were chosen to be rich in hits. Some 8% of all compounds tested hit in one or more screens of this group.
HT1080NT lethal = kills 2HG-producing HT-1080-NT fibrosarcoma cells; HT-1080-NT fibrosarcoma viability, CellTiter-Glo ATP luminescence, 48 h; Potency, µM (series often up to 46.1 µM), for inactives: top-dose activity, negative = less viability, most hits filed as cytotoxic; actives 1.6% (n = 360,000); AID 686970;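 also: NT is the 2HG producing partner of a matched IDH1 knockdown line; 0% = DMSO-treated cells and -100% = media-only wells without cells; nearly all actives have a fitted effect of over 55% in size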
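A 48-hour cytotoxicity screen used HT-1080-NT cells plated 2 hours before compound delivery. ATP-based CellTiter-Glo luminescence measured viability, normalized to DMSO and no-cell controls.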
MCF10A rerep = inducers of DNA re-replication in MCF 10A breast cells | MCF 10A DNA re-replication, Hoechst nuclear intensity, 48 h | actives 2.9% (n = 350,000) | Potency, µM (series often up to 46.1 µM), for the others: at the top dose activity, positive = re-replication, most hits filed as activators | AID 624296; also: % of control where 0% means no effect; nearly all actives have a fitted effect of over 50% in size
KB-V1 cytotox = kills drug-selected multidrug resistant KB-V1 cells | KB-V1 MDR cells viability, CellTiter-Glo, 72 h | Potency, µM (top dose mostly 46.1 µM), most hits filed as cytotoxic | actives 3.4% (n = 400,000); also: % is scaled to controls: 0 for no effect and ±100 for the full control effect; nearly all actives have a fitted effect of over 60% in size
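Cytotoxicity toward P-gp-expressing KB-V1 cells was determined as loss of CellTiter-Glo luminescence after 72 h at 37 degrees C. Compounds were tested in quantitative HTS format across a concentration range, with curves fitted to normalized data.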
HT1080 IDH1KD tx = toxicity to HT-1080 IDH1 knockdown cells (counter line); HT-1080 IDH1 knockdown viability, ATP luminescence, 48 h; Potency, µM (highest dose often 46.1 µM), for inactives: at the highest dose activity, negative = toxicity, actives largely listed as cytotoxic; actives 2% (n = 360,000); AID 686971;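 also: 0% = DMSO wells and -100% = cell-free medium wells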
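CellTiter-Glo luminescence after 48 h compound exposure at 37 degrees C of IDH1-knockdown HT-1080 cells in 5% FBS RPMI. %Activity scaled between DMSO wells and cell-free media wells, with curves fitted and assigned curve classes.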
SW480 rerep = DNA re-replication induction in SW480 cells. SW480 DNA re-replication, Hoechst DNA content imaging, 48 h. Potency, µM (doses to about 46.1 µM), for inactives: at the highest dose re-replication activation, hits mostly activators. actives 1.8% (n = 340,000). AID 624297; also: % of control where 0% means no effect; nearly all actives have a fitted effect of over 55% in size
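First, 250 cells per well were seeded. Next, compound or vehicle (23 nL) was pinned in, plates sat 48 hr at 37 C. Finally Hoechst was added for 40 min before fluorescence scanning.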
KB-3-1 tox = kills parental KB-3-1 adenocarcinoma cells; KB-3-1 viability, CellTiter-Glo ATP luminescence, 72 h; Potency, µM (doses to about 46.1 µM), hits mostly cytotoxic; actives 1.4% (n = 400,000); AID 1347075; also: % is scaled to controls: 0 for no effect and ±100 for the full control effect; nearly all actives have a fitted effect of over 60% in size
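Luminescent ATP read-out (CellTiter-Glo) measures survival of drug-naive KB-3-1 cells after 72 h compound exposure at 37 °C. Titration series was screened from lowest to highest concentration, with DMSO vehicle plates as background controls.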
* hit, by the source's call; i = inactive; ? = inconclusive; nt = not tested or not shown; ! = not active in a repeat; [ ] = dose if it differs, or a comment. Calls follow the shape of the dose curve; as a rule, active = well fitted curve in the direction sought with a large enough effect; inconclusive = small, poorly fitted or top-dose-only effect, or another doubt; inactive = no such curve, though single readings can be large; an effect the other way counts as inactive or inconclusive. Potency is read from the fitted curve at half-maximal effect.

SMILES	HT1080NT lethal	MCF10A rerep	KB-V1 cytotox	HT1080 IDH1KD tx	SW480 rerep	KB-3-1 tox
CCOc1ccccc1/C=C/c1onc(C)c1S(=O)(=O)N1CCC(C(=O)N2CCCCC2)CC1	nt	nt	i	nt	nt	i
Cc1[nH][nH]c(=O)c1N=Nc1ccc(F)cc1	6%	-6%	i	10%	-13%	i
Cc1ccc(NC(=S)N(CCCN2CCC(C)CC2)Cc2ccco2)cc1C	-9%	?	23µM*	-25%	-3%	i
COc1ccc2ncc3c(-c4ccccc4)nn(-c4ccc(C)c(C)c4)c3c2c1	nt	nt	i	nt	nt	i
Cc1oc(-c2ccc(-c3ccccc3)cc2)nc1CN(CCO)C(C)C	?	?	i	23µM*	3%	i
CC1C=CC=CC=CC=CC=CC=CC=CC(OC2OC(C)C(O)C(N)C2O)CC2OC(O)(CC(O)CC(O)C(O)CCC(O)CC(O)CC(=O)OC(C)C(C)C1O)CC(O)C2C(=O)O (stereo not given)	4.6µM*	3.3µM*	?	9.2µM*	6.5µM*	4.1µM*
CCN(CC)CCCNC(=O)c1cc(-c2ccccc2)c(N2CCCCC2)s1	?	17%	?	?	19%	18µM*
Cc1ccc(C)c(C(=O)CCC(=O)N2CCN(c3cccc(C(F)(F)F)c3)CC2)c1	-1%[9.24 µM]	18%	i	-11%	19%	i
CC1(c2ccccc2)CC(C)(C)N(C(=O)CSc2nnc(N)s2)c2ccccc21 (stereo not given)	-16%	?	16µM*	-11%	?	i
CCOC(=O)C1CCN(C(=O)C2CCN(C3=NS(=O)(=O)C(c4ccc(C)c(C)c4)=C3C)CC2)CC1	nt	nt	i	nt	nt	i
COc1ccc(CC(N)c2csc(Nc3ccccn3)n2)cc1 (stereo not given)	-9%	nt	i	?	nt	i
COc1ccc(Cc2nnc(NC(=O)Nc3ccccc3OC)s2)cc1	-28%	?	i	-7%	22%	?
COc1cc2c(cc1OC)[C@H](Cc1ccc(O)cc1)NCC2	-5%	16µM*	?	-8%	?	i
CC(=O)c1ccc(Nc2cc(C)nc3c(C)cccc23)cc1	5.2µM*	23µM*	2.9µM*	3.7µM*	1.2µM*	i
Cc1ccc2cc(CN(C(=O)c3cccc(Cl)c3)c3ccccc3)c(=O)[nH]c2c1	nt	nt	i	nt	nt	i
CC(=O)/C(C#N)=C1\NC(=O)C(Cc2ccc(F)cc2)S1 (stereo not given)	-12%	6%	i	-16%	?	?
COc1ccc(CCC(=O)NCCOc2ccccc2Cl)cc1	-17%	1%	i	21%	16%	i
COc1ccc(NC(=O)CSc2nc3ccccc3nc2N2CCCCC2)cc1	-3%	?	i	-14%	6%	i
CN(C)CCCN(C(=O)/C=C/c1cccs1)c1nc2ccc(F)cc2s1	9.2µM*	23µM*	18µM*	?	?	21µM*
CCn1c2ccccc2c2cc(/C=N/NC(=O)c3ccccc3C)ccc21	15µM*	4.6µM*	5.2µM*	21µM*	13µM*	21µM*
Cc1nc2sc(C(c3ccco3)N3CCN(c4ccccc4F)CC3)c(O)n2n1 (stereo not given)	9%	18µM*	i	6%	17%	i
CCc1c(C)[nH]n(-c2nc(-c3cccc([N+](=O)[O-])c3)cs2)c1=O	2%	-3%	16µM*	-1%	-5%	?
O=C(c1cc2cc(F)ccc2[nH]1)N1CCC(Cc2ccccc2)CC1	-23%	8.2µM*	i	-8%	5%	i
Cc1ccc2c(c1)C(c1ccc(F)cc1)N(C(=O)c1cccc(C(F)(F)F)c1)CC(=O)N2 (stereo not given)	nt	nt	i	nt	nt	i
O=C(CSc1nc2ccccc2c(=O)n1Cc1ccco1)NCc1ccco1	-8%	?	i	8%[9.24 µM]	-3%	i
SMILES	HT1080NT lethal	MCF10A rerep	KB-V1 cytotox	HT1080 IDH1KD tx	SW480 rerep	KB-3-1 tox
Cc1ccc(C2(C)NC(=O)N(CC(=O)N3CCN(S(=O)(=O)c4ccc(Cl)s4)CC3)C2=O)cc1 (stereo not given)	-4%	13%	?	-9%	6%	?
COc1cccc(NC(=O)CSc2nc3c(sc4ccccc43)c(=O)n2CCCN2CCCC2)c1	-12%	18µM*	i	-9%	?	i
O=C(NCc1cccc(F)c1)Nc1nnc([C@@H]2C[C@H](O)[C@@H](CO)O2)s1	11%	nt	i	?	nt	i
O=C(Nc1ccc(N2CCOCC2)cc1)c1cccc(S(=O)(=O)N2CCC(Cc3ccccc3)CC2)c1	-9%	1%	i	-20%	-1%	i
CCOC(=O)C1=CN(Cc2cccc(F)c2)S(=O)(=O)NC1c1ccccc1 (stereo not given)	-3%	-4%	i	-6%	-17%	i
CC1=Nc2cc(C(=O)NC3CCCC3)ccc2Sc2ccc(C)cc21	nt	nt	1.3µM*	nt	nt	1.5µM*
CCCN(CCC)c1nc(NC2CCN(C(=O)OCC)CC2)nc(OC)n1	?	15%	16µM*	?	17%	?
CN(C)C(=O)CSc1nnc([C@H](Cc2c[nH]c3ccccc23)NC(=O)OC(C)(C)C)o1	-3%	-5%	13µM*	10%	-6%	i
CC(=O)N1CCN(C(=O)C2CCN(S(=O)(=O)c3ccccc3C(F)(F)F)CC2)CC1	1%	-1%	i	5%	0%	i
Nc1ncnc(Nc2ccccc2Oc2ccccc2)n1	8%	11%	?	10%	?	i
COc1cc(-c2cc3nc(NC4CCCCC4)ccn3n2)cc(OC)c1OC	18µM*	nt	?	16µM*	nt	i
COCc1cc(C)nc2sc(C(=O)Nc3ccccc3OC)c(N)c12	-6%	?	i	-5%	21µM*	i
CSc1ccccc1NC(=O)CN(C)C(=O)COc1cccc2cccnc12	2%	?	i	-2%	5.8µM*	i
Cc1ccc(C2=NC(C(F)(F)F)(C(F)(F)F)c3c(n(-c4ccc(F)cc4)c(=O)[nH]c3=O)N2)cc1	-3%	?	21µM*	-2%	?	10µM*
Cc1nc(SCC(=O)Nc2ccc(S(=O)(=O)N3CCOCC3)cc2)c2c(C)c(C)sc2n1	-9%	?	i	?	-6%	5.8µM*
Cc1ccc2c(c1)C1NC(=S)NC(C)(O2)C1C(=O)Nc1ccc(Cl)cc1 (stereo not given)	-9%	15%	?	-11%	-2%	i
CC(=O)Nc1cccc(NC(=O)CSc2ccc(-c3ccco3)nn2)c1	9%	-33%	i	7%	-10%	i
O=C(NCc1ccc(F)cc1)c1cnc(N2CCOCC2)c2ccccc12	nt	nt	i	nt	nt	i
CC(C)C[C@H]1CNC(=S)N1CC1CCN(CCCC2CCCCC2)CC1	-18%	?	i	-16%	-2%	i

Screening data deposited in PubChem by National Center for Advancing Translational Sciences (NCATS).
